Screens deposited in PubChem BioAssay by National Center for Advancing Translational Sciences (NCATS).
A selection: hits, their analogues and other compounds. The true share with any hit is near 8.7%.
Vaccinia mCherry: vaccinia inhibition (mCherry reporter) | Potency, µM (series often up to 36.5 µM), for the others: at the top dose activity change, negative = inhibition, usual class: inhibitors | hit rate 0.63% among 310,000 | Vaccinia virus mCherry reporter infection, fluorescence; calls by dose curve; tested in A549 cells; also: nearly all actives have a fitted effect of over 35% in size
Pf growth 96h: P. falciparum growth inhibition at 96 hours | P. falciparum luciferase reporter growth, 96 h | Potency, µM (doses to about 28.7 µM), for inactives: at the highest dose activity change, negative = inhibition, usual class: inhibitors | hit rate 6.9% among 320,000
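Infected RBCs, 2% Hct / 0.05% parasitemia final; luciferase-reporter P. falciparum; cpd 96 h, 37 C, 5% CO2; luciferase detection reagent; luminescence.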
Pf growth 48h: inhibits P. falciparum growth in the first generation, 48 h. P. falciparum luciferase growth in erythrocytes, 48 h. Potency, µM (top dose mostly 28.7 µM), for the others: at the highest dose activity change, negative = inhibition, most hits filed as inhibitors. hit rate 5.9% among 310,000. AID 504832
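Parasite viability was followed by luminescence of a genomically integrated firefly luciferase. Cultures held 0.1% parasitemia at 2% hematocrit (final), incubated under 5% CO2 at 37 C.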
AMA1-RON2 inh: disrupts binding of P. falciparum AMA1 to RON2; AlphaScreen AMA1-biotinylated RON2 peptide binding; Potency, µM (top dose mostly 58.2 µM), for inactives: at the highest dose activity change, negative = inhibition, actives largely listed as inhibitors; hit rate 0.2% among 360,000; AID 720542;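 also: 0% = vehicle wells and -100% = peptide control; nearly all actives have a fitted effect of over 45% in size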
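AMA1 (3D7) with his tag at 25 nM final met compounds first, then biotinylated RON2 peptide at 25 nM; detection used donor plus acceptor beads, 10 µg/mL apiece, read by AlphaScreen after 30 min at room temperature.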
Vaccinia Venus: vaccinia inhibition (Venus reporter); Vaccinia virus Venus reporter expression, fluorescence; hit rate 0.46% among 330,000; AID 720580; Potency, µM (highest dose often 36.5 µM), for the others: at the top dose activity change, negative = inhibition, most hits filed as inhibitors; calls by dose curve; tested in A549 cells; also: nearly all actives have a fitted effect of over 30% in size
* hit, by the source's call; i = inactive; ? = inconclusive; nt = no result given; [ ] = dose if it differs, or a comment. Unless noted, calls follow the shape of the dose curve; as a rule, active = well fitted curve in the direction sought with a large enough effect; inconclusive = small, poorly fitted or top-dose-only effect, or another doubt; inactive = no such curve, though single readings can be large; an effect the other way counts as inactive or inconclusive. Unless noted, % is scaled to controls: 0 for no effect and ±100 for the full control effect; potency is read from the fitted curve at half-maximal effect.

SMILES	Vaccinia mCherry	Pf growth 96h	Pf growth 48h	AMA1-RON2 inh	Vaccinia Venus
Nc1ncnc2c1[nH]c(=O)n2C1OC(CO)C(O)C1O (stereo unspecified)	4%	nt	nt	nt	5%
CCc1c(C)nc(SCC(=O)N2CCCCC2CC)[nH]c1=O (stereo unspecified)	-14%	-3%	2.1µM*	-4%	-1%
CC(C)(C)NS(=O)(=O)c1ccc(CCC(=O)Nc2cc(Cl)ccc2Oc2ccccc2)cc1	?	nt	4.1µM*	4%	?
CO/N=C(\C(=O)N[C@@H]1C(=O)N2C(C(=O)O)=C(COC(C)=O)CS[C@@H]12)c1csc(N)n1	nt	0%	1%	nt	nt
Nc1ccc(Cc2nc3cc4ccccc4cc3[nH]2)cc1	5.6µM*	45%	40%	-8%	14%
Cc1oc(-c2ccccc2)nc1Cn1cccc1C1=NC(c2ccccc2)CO1 (stereo unspecified)	?	5.2µM*	?	?	-33%
NC(=O)CCc1nc2cc(C(F)(F)F)ccc2n(Cc2ccccc2)c1=O	-6%	-7%	-5%	7%	10%
Oc1c(Br)cc(Br)cc1/C=N/N1CCN(Cc2ccccc2)CC1	-13%	49%	11%	14%[2.32 µM]	-7%
CCN(CC)C(=O)Cn1c(=O)cc(C)c2c(C)nn(-c3ccc(C)cc3)c21	4%	nt	nt	nt	7%
COC(=O)c1ccccc1NC(=O)CN1CCC(NC(=O)c2ccccc2C)CC1	nt	-16%	?	0%	nt
Cc1ccc(C)c(NC(=O)Cn2cc(C(=O)c3ccncc3)c(=O)c3cc(F)ccc32)c1	-11%[7.34 µM]	nt	nt	nt	-6%[7.34 µM]
Cc1cccc(C)c1NC(=S)NC1CCCCC1	-9%	10µM*	-21%	-13%	-7%
Cc1cccc(OCCC(=O)NO)c1	-12%	nt	nt	nt	-3%
COc1ccc(C2=NOC(Cn3c(Cc4ccc(Cl)cc4)nc4c3c(=O)n(C)c(=O)n4C)C2)cc1 (stereo unspecified)	-2%	13µM*	-9%	4%	8%
Cc1ccc(-c2nnn(CC(=O)N(Cc3ccco3)C(C(=O)NC(C)(C)C)c3cccs3)n2)o1 (stereo unspecified)	nt	-9%	15µM*	-7%	nt
Cc1cnc(-n2ncc(C(=O)N(CCO)C(C)C)c2-c2cccs2)nc1-c1ccc(F)cc1	-18%	nt	nt	nt	-16%
CCN(CC)CCNC(=O)c1c(C)[nH]c(/C=C2\C(=O)Nc3ccc(F)cc32)c1C	nt	2.7µM*	2.1µM*	nt	nt
O=C(CSc1ncn[nH]1)N1N=C2/C(=C/c3ccccc3)CCCC2C1c1ccccc1 (stereo unspecified)	nt	7.4µM*	?	22%	nt
CSc1cccc(NC(=O)Cn2ncn3c(cc4ccccc43)c2=O)c1	-19%	nt	nt	nt	-16%
CCc1noc(-c2ccc(N3CCCCC3)c([N+](=O)[O-])c2)n1	-11%	nt	nt	nt	-6%
COc1ccccc1C(=O)COC(=O)Cc1c[nH]c2ccccc12	-18%	44%	13%	17%	-7%
COc1ccc(OC)c(-n2c(=S)[nH]c3cc(C(=O)N(C)Cc4ccccc4)ccc3c2=O)c1	-14%	9.3µM*	?	95%	-12%
CCOc1ccc(OCC)c(NC(=O)CCc2nc3cccnc3n2-c2ccccc2)c1	-13%	nt	nt	nt	-6%
CCc1ccc(OCCCC(=O)Nc2nnc(C3CCCO3)s2)cc1 (stereo unspecified)	-10%	12µM*	39%	-7%	-7%
C=C(C)C1CC=C(CN2CCC(O)CC2)CC1 (stereo unspecified)	-5%	13%	nt	-5%	-11%
SMILES	Vaccinia mCherry	Pf growth 96h	Pf growth 48h	AMA1-RON2 inh	Vaccinia Venus
C=CCn1c(O)c(N=NC(=S)Nc2ccccc2F)c2ccccc21	nt	-11%	?	-12%	nt
Cc1[nH]c(=O)[nH]c(=O)c1S(=O)(=O)N1CCN(c2ccccc2Cl)CC1	-10%	nt	nt	nt	-12%
CCOc1ccc(CNC(=O)C2Cc3ccccc3N2C(=O)CC)cc1 (stereo unspecified)	-6%	nt	nt	nt	1%
CCCSc1ncc(Cl)c(C(=O)Nc2sc3c(c2C(=O)OC)CCCC3)n1	0%	nt	nt	nt	-1%
O=C(CCCCn1c(=O)c2ccccc2n(Cc2ccccc2Cl)c1=O)NCCc1ccccc1	-10%	nt	nt	nt	-3%
C=CCC[C@H](Cc1ccc(F)cc1)C(=O)OC[C@@H](NC(=O)[C@@H](CC=C)CC(=O)N[C@@H](CO)Cc1ccccc1)C(C)(C)C	?	nt	nt	0%	10µM*
CCC(C(=O)Nc1cc(-c2cn3cccnc3n2)ccc1C)c1ccccc1 (stereo unspecified)	-10%	nt	nt	nt	-6%
CC1CN(C(=O)NCc2ccccc2)c2cc(Cl)ccc2O1 (stereo unspecified)	-4%	2.6µM*	-15%	3%	-5%
Brc1ccc(CSc2ccc3nnc(-c4ccccn4)n3n2)cc1	-17%	2.9µM*	2.6µM*	-17%	-11%
CC1CC(C)CN(CCCNC(=O)c2cc3c(s2)-c2ccccc2OC3)C1 (stereo unspecified)	nt	20%	2.9µM*	6%	nt
COc1ccc(S(=O)(=O)N2CCC(C(=O)NC3CC3)CC2)cc1C	i	3.3µM*	?	15%	-10%
Cc1cc(C)c(OCC(=O)NCC(c2ccco2)N2CCCCC2)c(C)c1 (stereo unspecified)	nt	12µM*	13µM*	-8%	nt
COCCNC(=O)Cn1nc(-c2ccccc2F)ccc1=O	-4%	3.7µM*	16%	7%	-10%
COCC(C)NCc1ccccc1C (stereo unspecified)	nt	12µM*	10%	5%	?
Cc1nnc2n(-c3ccccc3)c(=O)c3c4c(sc3n12)CCCC4	nt	-9%	-22%	-8%	nt
Cc1cc(=O)[nH]c2ccc(S(=O)(=O)NC3CCCCC3)cc12	nt	10µM*	0%	1%	nt
COc1ccccc1C1CN(CCNC(=O)c2ccc3c(c2)OCCO3)Cc2ccccc2O1 (stereo unspecified)	-14%	nt	nt	nt	-3%
CC(C)N(C(=O)Cn1cc(S(=O)(=O)CC(=O)Nc2ccccc2)c2ccccc21)C(C)C	-19%	8.3µM*	?	-16%	-15%
Cn1c(=O)n(Cc2ccc(F)cc2)c(=O)c2c1nc1n2CCN1Cc1ccco1	-13%	?	?	-13%	-8%
Cc1ccc(C(C(=O)NC2CCCCC2)N(C(=O)Cc2c[nH]c3ccccc23)c2ccccc2C)o1 (stereo unspecified)	?	12%	?	4%	?
CC(=O)N1CCOc2ccc(S(=O)(=O)N3CC(C)CC(C)C3)cc21 (stereo unspecified)	i[7.34 µM]	9.3µM*	-21%	2%	0%[7.34 µM]
CCCNC(=O)C1CC(=O)N(c2ccc(OCc3ccc(F)cc3)cc2)C1 (stereo unspecified)	nt	?	243%	-2%	nt
COc1ccc2nc(N3C(=O)CC(Cc4ccc(C)cc4)C3=O)sc2c1 (stereo unspecified)	-4%	64%	-2%	3%	1%
COC(=O)[C@H]1C[C@@H]1[C@H](NC(=O)[C@H]1C[C@@H]1[C@H](NC(=O)OCc1ccccc1)c1ccccc1)c1ccccc1	i	15µM*	?	6%	-27%
Cn1c(O)c(/C=N/N2CCOCC2)c(=O)n(C)c1=S	-17%	36%	13µM*	16%	-10%
Cc1ccc(NC(=O)CSc2nc3ccccc3c(=O)n2CCCC(=O)NCCCN2CCOCC2)cc1C	-8%	13µM*	?	-14%	-12%
